Screens deposited in PubChem by National Center for Advancing Translational Sciences (NCATS).
Hits are enriched below; roughly 6.9% of the tested compounds scored in any of these assays.
MCF10A rerep = induces DNA re-replication in MCF 10a normal breast cells | MCF 10A DNA re-replication, Hoechst nuclear intensity, 48 h | Potency, µM (highest dose often 46.1 µM), inactives show at the highest dose activity, positive = re-replication, usual class: activators | actives 2.9% (n = 350,000); note: potency is the fitted concentration of half-maximal effect; % of control where 0% means no effect; nearly all actives have a fitted effect of over 50% in size
SW480 rerep = induces DNA re-replication in SW480 colon adenocarcinoma cells | actives 1.8% (n = 340,000) | SW480 DNA re-replication, Hoechst DNA content imaging, 48 h | Potency, µM (top dose mostly 46.1 µM), for inactives: at the top dose re-replication activation, hits mostly activators | AID 624297; note: potency is the fitted concentration of half-maximal effect; % of control where 0% means no effect; nearly all actives have a fitted effect of over 55% in size
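Treated cells incubate 48 hr (37 C, 5% CO2), are stained 40 min with Hoechst, and nuclear fluorescence is enumerated; a rise in nuclei with high DNA signal marks re-replication.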
Vif-APOBEC3G blk = Vif-A3G binding inhibition | Q9HC16 | HeLa A3G-eYFP + Vif (tagged APOBEC3G with the HIV-1 protein that degrades it), YFP fluorescence, overnight | Potency, µM (titrated, usually from 46.1 µM), inactives show at the top dose activity, negative = active, most hits filed as inhibitors | actives 0.076% (n = 410,000); note: potency is the fitted concentration of half-maximal effect; % is set by controls: 0 for no effect and ±100 for the full control effect; nearly all actives have a fitted effect of over 60% in size
Target sequence (Q9HC16 whole entry, looked up): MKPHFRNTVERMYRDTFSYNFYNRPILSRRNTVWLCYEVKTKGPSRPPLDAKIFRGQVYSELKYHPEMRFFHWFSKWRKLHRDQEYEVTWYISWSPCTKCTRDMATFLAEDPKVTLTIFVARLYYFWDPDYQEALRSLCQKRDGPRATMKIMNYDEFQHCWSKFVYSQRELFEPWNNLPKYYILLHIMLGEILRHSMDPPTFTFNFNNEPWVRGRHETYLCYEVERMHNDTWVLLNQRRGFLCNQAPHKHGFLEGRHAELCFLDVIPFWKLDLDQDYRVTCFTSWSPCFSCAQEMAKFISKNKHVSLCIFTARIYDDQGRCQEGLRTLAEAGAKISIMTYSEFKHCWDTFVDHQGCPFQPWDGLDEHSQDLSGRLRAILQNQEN
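HeLa cells stably expressing Vif and C-terminally eYFP-tagged A3G, seeded overnight at 37 deg C, then exposed to compound by pintool overnight at 37 deg C. Rise in yellow fluorescence (Ex 488/Em 500-530, Acumen) marks blocked Vif-driven A3G degradation.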
Vif-APOBEC3F blk = inhibitors of Vif-A3F interaction; HeLa A3F-eYFP + Vif (tagged APOBEC3F with the HIV-1 protein that degrades it), YFP fluorescence increase; Potency, µM (series often up to 46.1 µM), for the others: top-dose activity, negative = active; actives 0.2% (n = 390,000); note: potency is the fitted concentration of half-maximal effect; % of control where 0% means no effect; nearly all actives have a fitted effect of over 65% in size
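Fluorescence increase (Ex 488/Em 500-530) after overnight compound treatment at 37 deg C flags inhibition of Vif-driven A3F-eYFP loss in stable HeLa A3F-eYFP/Vif cells seeded overnight beforehand.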
IL-1B inflam inh = inhibitors of inflammasome signaling (IL-1 beta secretion); THP-1 LPS/ATP IL-1B secretion, AlphaLISA, 16 h; active compounds read low; activity change, % at 57.5 µM; actives 4.7% (n = 360,000); AID 743279; in the data active = activity change below about -50%; inconclusive = mostly about -30% to -49%; note: % is set by controls: 0 for no effect and ±100 for the full control effect
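Secreted IL-1B measured by AlphaLISA bead assay after 16 h compound exposure of THP-1 cells; compounds (final up to 57.5 uM) added 1 h before LPS (250 ng/mL) and ATP (1.25 mM) stimulation; lower signal means less secretion.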
Giardia killer = Giardia lamblia killing. actives 0.15% (n = 340,000). Giardia lamblia trophozoite viability. activity change, % at 7.66 µM, hits read low. AID 540267; in the data active = activity change below about -80%; inconclusive = between about -30% and that limit;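 note: parasites exposed to compound for two days anaerobically before the ATP read; % is set by controls: 0 for no effect and ±100 for the full control effect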
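Luminescence from cellular ATP indicates surviving trophozoites (100 cells/well) following 48 hrs anaerobic compound treatment at 37 deg C; signal develops 15-30 min at room temperature.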
An asterisk follows results filed as active; i = inactive; ? = inconclusive; · = not tested or not shown; [ ] = another dose, or the depositor's remark. Unless noted, calls come from the whole dose curve; as a rule, active = well fitted curve in the direction sought with a large enough effect; inconclusive = small, poorly fitted or top-dose-only effect, or another doubt; inactive = no such curve, though single readings can be large; an effect the other way counts as inactive or inconclusive.

SMILES | MCF10A rerep | SW480 rerep | Vif-APOBEC3G blk | Vif-APOBEC3F blk | IL-1B inflam inh | Giardia killer
COc1ccc2cc(C#N)c(SCC(=O)N3CCCC3)nc2c1 | 3% | 1%[9.22 µM] | 2% | -1% | -10 | 4
CCC(CNC(=O)c1c(C)nn(-c2ccccc2)c1Cl)c1ccccc1 (configuration not stated) | ? | -1% | 0% | 3% | -82* | -5
CCC(=O)NC(=S)Nc1ccc(NC(=O)c2ccc(Br)o2)cc1 | 1% | 17% | 0% | 2% | -54* | -9
COc1cc(/C=N/NC(=O)c2ccc(CN3c4cccc5cccc(c45)S3(=O)=O)cc2)cc(OC)c1O | 16µM* | 17% | -8% | 6% | 51 | -1
Cc1ccc([N+](=O)[O-])cc1N=C1C(=O)Nc2ccccc21 | 2% | 8% | -13% | 11% | -89* | 7
COc1ccc(-c2cc(C(=O)NCc3ccc(F)cc3)c3c(-c4ccc(F)cc4)[nH]nc3n2)cc1OC | · | · | -17% | -11% | · | ·
Cc1ccn2c(=O)nc(SCC(=O)c3ccccc3)nc2c1 | 1% | -6% | 2% | -13% | -11 | 0
Cc1ccccc1NC(=S)NCCSc1ccc(Cl)cc1 | ? | -1% | 0% | -3% | -82* | -13
CCc1cccc(C)c1NC(=O)Cn1nnc(-c2nc(-c3ccccc3F)no2)c1N | · | · | -4% | -4% | · | ·
CN(CC(=O)Nc1ccccc1)CC(=O)Nc1ccccc1Cl | ? | -4% | -8% | 1% | 15 | 8
O=C(NC(NC1CCS(=O)(=O)C1)C(=O)c1cccs1)c1ccccc1 (configuration not stated) | -5% | -11% | 0% | 6% | 13 | -5
O=C(c1ccoc1)N1CCN(c2cc(-c3ccccc3)nc3cc(-c4ccccc4)nn23)CC1 | · | · | -12% | -3% | -3 | ·
O=C1OC(Nc2nc(-c3ccc(F)cc3)cs2)c2ccccc21 (configuration not stated) | 21µM* | 26µM* | ? | -8% | -92* | 7
CC(=O)Nc1cccc(C(=O)/C=C/c2ccc(F)cc2)c1 | 9.2µM* | ? | -26% | 3% | -192* | -28
COc1ccc(Cl)cc1NC(=O)CN(C)CC(=O)Nc1cc(OC)c(OC)c(OC)c1 | ? | ? | ? | -2% | 0 | 14
O=S(=O)(CCN1CCCCC1)CCS(=O)(=O)CCN1CCCCC1 | 2% | ? | 2% | 1% | -71* | 6
COc1cc(C)c(S(=O)(=O)N2CCOCC2)cc1C | 3.3µM* | 8.2µM* | 2% | -4% | 28 | -6
CC(=O)CCS(=O)(=O)c1ccc(Oc2ccc(S(=O)(=O)CCC(C)=O)cc2)cc1 | ? | ? | -26% | · | -75* | 4
Cc1ccc2sc3ccc(NC(=O)c4ccccc4Cl)cc3c(=O)c2c1 | ? | 13µM* | -1% | -2% | -26 | -16
Cc1nc2ccccc2c(=O)n1/N=C/c1ccccn1 | ? | ? | 1% | -2% | -8 | 3
COc1ccc(-n2ncc3c(N4CCN(Cc5ccccc5)CC4)ncnc32)cc1 | 21µM* | ? | -21% | 9% | -94* | -19
C=CCOC(=O)Cn1cnc2c(sc3nc(C)cc(C)c32)c1=O | 6% | -6% | -2% | -9% | -71* | -12
O=C1/C(=C/c2ccc([N+](=O)[O-])cc2)Oc2cc(O)ccc21 | 23% | 7% | -2% | 22µM* | -1 | -4
CCn1c(C)cc2c(c1=O)C(c1ccccc1)C(C(=O)OC)=C(N)O2 (configuration not stated) | 16µM* | 1% | 0% | -6% | -2 | -1
CCCC[C@@H]1CCCO[C@@](C(=O)NCCOC)(C(F)(F)F)C1 | · | · | -2% | · | · | -9
SMILES | MCF10A rerep | SW480 rerep | Vif-APOBEC3G blk | Vif-APOBEC3F blk | IL-1B inflam inh | Giardia killer
O=C(Nc1ccc(-c2nc3ncccc3o2)cc1)c1ccco1 | ? | ? | 0% | -3% | ? | -11
O=C(Nc1ccc(OC(F)F)cc1)c1ncc(Cl)c(Cl)c1Cl | ? | 0% | -5% | 3% | -158* | 12
CCc1ccc(-c2cc3c(=O)n(CC(=O)NCCN4CCCCC4C)nc(C)n3n2)cc1 (configuration not stated) | ? | 18µM* | 3% | -7% | 0 | 1
O=C(Cc1ccccc1)NC(NC(=S)Nc1cc(Cl)ccc1Cl)C(Cl)(Cl)Cl (configuration not stated) | ? | -3% | 1% | -3% | 24 | -5
O=c1oc2c3c4c(cc2c(C(F)(F)F)c1CCN1CCOCC1)CCCN4CCC3 | 14% | 22% | ? | 7.9µM* | 78 | -10
COc1ccc(N2CCN(c3ncnc4onc(C)c34)CC2)cc1 | · | · | 11% | -11% | · | ·
COc1ccccc1-c1c(C)nn2c(N3CCN(c4ccc(Cl)cc4)CC3)cc(C)nc12 | · | · | 1% | 1% | · | ·
Cc1ccccc1Cn1c(=O)n(CCCCCC(=O)NCc2ccc3c(c2)OCO3)c(=O)c2sccc21 | · | · | -5% | 3% | · | ·
C/C(=N\NC(=O)c1cccnc1)c1c(O)cc(C)oc1=O | -4% | -6% | 3% | 0% | 14 | 8
COC(=O)[C@]12CCCCC=C1N(Cc1cccc3ccccc13)C(=O)[C@H](CC(=O)NCc1cccc3ccccc13)C2 | · | · | · | · | -19 | ·
Cc1ccccc1NC(=S)NCc1ccc2[nH]c3c(c2c1)CCCC3 | 6.5µM* | ? | 2% | -19% | -12 | -1
O=C(N/N=C/c1ccco1)c1ccc(N2CCCC2=O)cc1 | ? | -11% | -10% | -1% | 10 | -29
CN1C(=O)N(CC(=O)N2CCN(S(=O)(=O)c3ccc4c(c3)CCC4)CC2)C(=O)C12CCCCC2 | -1% | -8% | 3% | 9% | 16 | -5
Cc1ccc(CN(C)C(=O)CN2C(=O)NC(c3ccccc3)(c3ccccc3)C2=O)c(C)c1 | -1% | ? | 1% | -1% | -63* | -27
COc1ccc(NC(=O)COc2ccccc2Cl)cc1S(=O)(=O)N1CCCCC1 | 2% | ? | 1% | -16% | -9 | 5
COCCCNC(=S)Nc1cc2oc3ccccc3c2cc1OC | 9.2µM* | 12µM* | ? | -4% | -3 | 5
O=C(CC(Nc1ccccc1Cl)C(=O)O)c1ccccc1 (configuration not stated) | ? | ? | -7% | -10% | -55* | -5
Cc1ccc(NC(=O)CSC2=C(C#N)C(c3ccco3)C3=C(CCCC3=O)N2)cc1 (configuration not stated) | ? | -1%[9.22 µM] | 0% | · | -52* | 48
O=C(CSc1nc2ncc(Br)cc2[nH]1)Nc1ccccc1-c1ccccc1 | 26µM* | 26% | -8% | 4% | -7 | 4
